Active and inactive are the calls of the source. How the source made its calls: active means hit-call score of the fitted dose curve at least 0.9, where 1 is the maximum; inactive means score below 0.9.
What was measured:
Settings in all cases: mRNA level, 48 h; actives raise or lower the signal
[1] = read-out: Cytochrome P450 (CYP24A1), CYP24A1 (gene 1591); test: LTEA_HepaRG_CYP24A1: Life Technologies and Expression Analysis (LTEA) Assay for Cytochrome P450 (CYP24A1) using HepaRG (AID 2283478)
Method in brief: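 Differentiated HepaRG cells, pre-cultured 48 h, were exposed in duplicate for 48 h in serum-free induction medium to 8 half-log concentrations (top 100 uM, 0.5% DMSO). CYP24A1 mRNA was quantified by TaqMan qRT-PCR, normalized to ACTB/GAPDH/POLR2A, fitted bidirectionally versus DMSO.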

[2] = read-out: cysteine-aspartic acid protease (CASP8), CASP8 (gene 841); test: LTEA_HepaRG_CASP8: Life Technologies and Expression Analysis (LTEA) Assay for cysteine-aspartic acid protease (CASP8) using HepaRG (AID 2283480)
Method in brief: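 Concentration-response in duplicate up to 100 uM (half-log steps, 0.5% DMSO) on differentiated HepaRG cultures for 48 h. Expression change of CASP8 mRNA is determined by TaqMan qRT-PCR with housekeeping-gene normalization.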

[3] = read-out: Cytochrome P450 (CYP2B6), CYP2B6 (gene 1555); test: LTEA_HepaRG_CYP2B6: Life Technologies and Expression Analysis (LTEA) Assay for Cytochrome P450 (CYP2B6) using HepaRG (AID 2283481)
Method in brief: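 Differentiated HepaRG cells, serum-free induction medium, exposed 48 h in duplicate to 8-point half-log concentrations from 100 uM in 0.5% DMSO. CYP2B6 mRNA by qRT-PCR, normalized to ACTB, GAPDH, POLR2A; bidirectional fit versus DMSO.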

[4] = read-out: Cytochrome P450 2C19 (Homo sapiens) (UniProt P33261); test: LTEA_HepaRG_CYP2C19: Life Technologies and Expression Analysis (LTEA) Assay for CYP2C19 using HepaRG (AID 2283482)
Method in brief: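 Differentiated human HepaRG cells were exposed for 48 h in serum-free induction medium to 8 concentrations (top 100 uM, half-log steps, 0.5% DMSO). CYP2C19 mRNA was measured by qRT-PCR, normalized to ACTB/GAPDH/POLR2A, and fitted bidirectionally against DMSO.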

[5] = read-out: CYP2C8 (gene 1558); test: LTEA_HepaRG_CYP2C8: Life Technologies and Expression Analysis (LTEA) Assay for CYP2C8 using HepaRG (AID 2283483)
Method in brief: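 This is a transcriptional endpoint in HepaRG cultures: 48 h exposure, highest concentration 100 uM. CYP2C8 mRNA is quantified by TaqMan qRT-PCR.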

[6] = read-out: CYP2C9 (gene 1559); test: LTEA_HepaRG_CYP2C9: Life Technologies and Expression Analysis (LTEA) Assay for CYP2C9 using HepaRG (AID 2283484)
Method in brief: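 Eight-point concentration-response (highest 100 uM, half-log dilutions) in HepaRG cells for 48 h; CYP2C9 expression by qRT-PCR normalized to ACTB, GAPDH, POLR2A. Bidirectional fit, DMSO baseline.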

[7] = read-out: CYP2E1 (gene 1571); test: LTEA_HepaRG_CYP2E1: Life Technologies and Expression Analysis (LTEA) Assay for CYP2E1 using HepaRG (AID 2283485)
Method in brief: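 CYP2E1 transcript measured by Fluidigm qRT-PCR against three housekeeping genes in human HepaRG cells treated 48 h (top 100 uM, half-log steps, 0.5% DMSO vehicle). Gain or loss fitted relative to DMSO baseline.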

[8] = read-out: Cytochrome P450 3A4 (Homo sapiens) (UniProt P08684); test: LTEA_HepaRG_CYP3A4: Life Technologies and Expression Analysis (LTEA) Assay for CYP3A4 using HepaRG (AID 2283487)
Method in brief: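 In a human hepatic line (HepaRG), duplicate wells were treated 48 h with up to 100 uM chemical in half-log dilutions. Endpoint: CYP3A4 mRNA induction or loss relative to 0.5% DMSO vehicle, by qRT-PCR.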

[9] = read-out: DNA damage-inducible transcript 3 (DDIT3), DDIT3 (gene 1649); test: LTEA_HepaRG_DDIT3: Life Technologies and Expression Analysis (LTEA) Assay for DNA damage-inducible transcript 3 (DDIT3) using HepaRG (AID 2283488)
Method in brief: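 DDIT3 transcript was quantified by qRT-PCR with ACTB/GAPDH/POLR2A normalization after 48 h chemical treatment of differentiated HepaRG cells in 0.5% DMSO. Dosing was eight-point, half-log, top 100 uM, duplicate wells. Curves fitted bidirectionally versus DMSO.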

[10] = read-out: Pro-epidermal growth factor (Homo sapiens) (UniProt P01133); test: LTEA_HepaRG_EGF: Life Technologies and Expression Analysis (LTEA) Assay for Epidermal growth factor (EGF) using HepaRG (AID 2283489)
Method in brief: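 Differentiated human HepaRG cells, plated 48 h then switched to serum-free induction medium, were exposed for 48 h to test chemicals (8-point half-log series, top 100 uM, 0.5% DMSO). EGF mRNA was quantified by qRT-PCR, normalized to ACTB, GAPDH, POLR2A.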

[11] = read-out: Ezrin (EZR), EZR (gene 7430); test: LTEA_HepaRG_EZR: Life Technologies and Expression Analysis (LTEA) Assay for Ezrin (EZR) using HepaRG (AID 2283491)
Method in brief: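 Gain or loss of EZR mRNA is scored relative to 0.5% DMSO in human HepaRG cultures treated 48 h with test chemicals in duplicate, eight half-log concentrations from 100 uM.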

[12] = read-out: Cytochrome P450 3A7 (Homo sapiens) (UniProt P24462); test: LTEA_HepaRG_CYP3A7: Life Technologies and Expression Analysis (LTEA) Assay for CYP3A7 using HepaRG (AID 2283492)
Method in brief: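 HepaRG cells plated 48 h, then dosed in serum-free induction medium for 48 h at 8 concentrations (top 100 uM, half-log steps, 0.5% DMSO). CYP3A7 mRNA by qRT-PCR, normalised to ACTB/GAPDH/POLR2A; bidirectional fit versus DMSO.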

[13] = read-out: CYP3A5 (gene 1577); test: LTEA_HepaRG_CYP3A5: Life Technologies and Expression Analysis (LTEA) Assay for CYP3A5 using HepaRG (AID 2283493)
Method in brief: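 mRNA levels were quantified by qRT-PCR on Fluidigm arrays and normalized to three housekeeping genes. Differentiated HepaRG cells received 48 h exposure (top 100 uM, half-log steps, 0.5% DMSO vehicle, duplicate); bidirectional fitting versus DMSO.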

[14] = read-out: Fatty Acid-Binding Protein 1 (FABP1), FABP1 (gene 2168); test: LTEA_HepaRG_FABP1: Life Technologies and Expression Analysis (LTEA) Assay for Fatty Acid-Binding Protein 1 (FABP1) using HepaRG (AID 2283494)
Method in brief: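 Values reflect bidirectional concentration-response fitting of FABP1 mRNA change against 0.5% DMSO controls. Human HepaRG cultures received eight half-log doses (top 100 uM) for 48 h; expression quantified by TaqMan qRT-PCR with housekeeping-gene normalization.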

[15] = read-out: Cytochrome P450 4A22 (Homo sapiens) (UniProt Q5TCH4); test: LTEA_HepaRG_CYP4A22: Life Technologies and Expression Analysis (LTEA) Assay for Cytochrome P450 4A22 (CYP4A22) using HepaRG (AID 2283495)
Method in brief: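 qRT-PCR of CYP4A22 mRNA (Fluidigm TaqMan, normalized to three housekeeping genes) after 48 h chemical exposure of HepaRG cells; 8-point half-log series, top 100 uM, 0.5% DMSO vehicle. Bidirectional curve fitting vs DMSO baseline.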

[16] = read-out: Cytochrome P450 7A1 (Homo sapiens) (UniProt P22680); test: LTEA_HepaRG_CYP7A1: Life Technologies and Expression Analysis (LTEA) Assay for Cytochrome P450 7A1 (CYP7A1) using HepaRG (AID 2283496)
Method in brief: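 HepaRG, 48 h exposure, 8-pt half-log series from 100 uM, 0.5% DMSO vehicle, duplicates. Readout: TaqMan qRT-PCR mRNA vs three housekeeping genes; bidirectional curve fit against DMSO baseline.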

[17] = read-out: Glutathione S-Transferase (GSTA2), GSTA2 (gene 2939); test: LTEA_HepaRG_GSTA2: Life Technologies and Expression Analysis (LTEA) Assay for Glutathione S-Transferase (GSTA2) using HepaRG (AID 2283497)
Method in brief: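 Oxidative-stress marker GSTA2 is quantified by TaqMan qRT-PCR in HepaRG cultures treated 48 h across an eight-point range to 100 uM. Expression is normalized to endogenous controls and compared with 0.5% DMSO vehicle.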

[18] = read-out: CYP4A11 (gene 1579); test: LTEA_HepaRG_CYP4A11: Life Technologies and Expression Analysis (LTEA) Assay for CYP4A11 using HepaRG (AID 2283486)
Method in brief: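 Differentiated HepaRG cells, serum-free induction medium, exposed 48 h in duplicate to 8-point half-log series from 100 uM in 0.5% DMSO. CYP4A11 mRNA measured by qRT-PCR, normalized to ACTB, GAPDH, POLR2A; bidirectional fit versus DMSO.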

[19] = read-out: Early growth response protein 1 (EGR1) transcription factor, EGR1 (gene 1958); test: LTEA_HepaRG_EGR1: Life Technologies and Expression Analysis (LTEA) Assay for Early growth response protein 1 (EGR1) transcription factor using HepaRG (AID 2283490)
Method in brief: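 EGR1 expression change in human HepaRG after 48 h chemical exposure, assessed by housekeeping-normalized qRT-PCR; concentration-response up to 100 uM, fitted in both directions against DMSO controls.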

Measured: AC50

Cytochrome P450 3A4 (Homo sapiens), sequence (P08684 whole entry, looked up): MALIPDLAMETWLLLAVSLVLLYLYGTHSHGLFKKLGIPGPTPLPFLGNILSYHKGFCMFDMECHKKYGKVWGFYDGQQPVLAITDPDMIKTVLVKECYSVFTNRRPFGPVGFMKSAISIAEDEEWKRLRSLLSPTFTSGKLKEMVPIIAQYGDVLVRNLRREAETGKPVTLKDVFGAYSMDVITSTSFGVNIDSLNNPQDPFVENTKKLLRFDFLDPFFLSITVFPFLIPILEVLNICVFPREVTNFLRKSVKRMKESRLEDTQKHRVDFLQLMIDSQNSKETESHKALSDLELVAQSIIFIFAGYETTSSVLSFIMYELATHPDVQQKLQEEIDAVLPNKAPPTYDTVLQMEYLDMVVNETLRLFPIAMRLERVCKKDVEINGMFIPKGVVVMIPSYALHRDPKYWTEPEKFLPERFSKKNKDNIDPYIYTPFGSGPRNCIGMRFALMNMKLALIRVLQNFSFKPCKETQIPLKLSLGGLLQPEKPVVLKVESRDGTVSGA
Cytochrome P450 3A7 (Homo sapiens), sequence (P24462 whole entry, looked up): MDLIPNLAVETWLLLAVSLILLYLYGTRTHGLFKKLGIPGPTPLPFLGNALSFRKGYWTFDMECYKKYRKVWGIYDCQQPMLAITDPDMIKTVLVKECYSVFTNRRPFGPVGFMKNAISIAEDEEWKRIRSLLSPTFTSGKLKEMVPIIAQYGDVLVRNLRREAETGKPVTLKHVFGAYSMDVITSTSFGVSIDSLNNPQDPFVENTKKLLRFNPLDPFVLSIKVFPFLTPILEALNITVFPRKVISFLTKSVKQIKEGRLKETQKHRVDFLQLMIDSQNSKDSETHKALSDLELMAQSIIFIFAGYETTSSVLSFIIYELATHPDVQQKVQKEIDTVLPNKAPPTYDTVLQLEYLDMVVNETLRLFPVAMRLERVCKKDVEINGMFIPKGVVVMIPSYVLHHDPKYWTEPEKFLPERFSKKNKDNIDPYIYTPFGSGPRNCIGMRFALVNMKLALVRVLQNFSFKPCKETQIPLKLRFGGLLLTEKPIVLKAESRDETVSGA
Cytochrome P450 2C19 (Homo sapiens), sequence (P33261 whole entry, looked up): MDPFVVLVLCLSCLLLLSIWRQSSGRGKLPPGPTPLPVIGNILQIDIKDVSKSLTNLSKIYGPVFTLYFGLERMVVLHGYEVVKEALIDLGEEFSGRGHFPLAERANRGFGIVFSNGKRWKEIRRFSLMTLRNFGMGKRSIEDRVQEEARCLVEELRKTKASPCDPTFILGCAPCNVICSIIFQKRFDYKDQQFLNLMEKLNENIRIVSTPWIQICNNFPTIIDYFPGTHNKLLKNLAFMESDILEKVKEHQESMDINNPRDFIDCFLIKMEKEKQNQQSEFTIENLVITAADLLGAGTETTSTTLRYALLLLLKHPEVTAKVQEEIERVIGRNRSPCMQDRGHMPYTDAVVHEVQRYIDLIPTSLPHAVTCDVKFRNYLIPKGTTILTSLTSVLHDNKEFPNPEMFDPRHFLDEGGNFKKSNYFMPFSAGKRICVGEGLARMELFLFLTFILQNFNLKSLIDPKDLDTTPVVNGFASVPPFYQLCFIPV

O=c1c(-c2ccc(O)cc2)coc2cc(O)ccc12
inactive: [1] | [2] | [3] | [4] | [5] | [6] | [7] | [8] | [9] | [10] | [11] | [12] | [13] | [14] | [15] | [16] | [17]

CN1CCC[C@H]1c1cccnc1
inactive: [1] | [2] | [3] | [4] | [5] | [7] | [18] | [8] | [9] | [10] | [11] | [12] | [13] | [14] | [15] | [16] | [17]

Oc1cccc(O)c1
inactive: [1] | [2] | [3] | [5] | [6] | [7] | [18] | [8] | [9] | [10] | [19] | [11] | [12] | [13] | [14] | [15] | [16] | [17]

CCCCC(CC)COC(=O)CCCCC(=O)OCC(CC)CCCC (stereo not given)
inactive: [1] | [2] | [3] | [5] | [6] | [7] | [8] | [9] | [10] | [19] | [11] | [12] | [13] | [14] | [15] | [16] | [17]

CCC(=C(c1ccc(O)cc1)c1ccc(OCCN(C)C)cc1)c1ccccc1
active: [2] 75.9 µM | [3] 3.08 µM | [5] 2.39 µM | [18] 84.4 µM | [8] 2.51 µM | [9] 72.8 µM | [12] 3.5 µM | [13] 92.9 µM
inactive: [1] | [6] | [7] | [10] | [11] | [14] | [15] | [16] | [17]

CC(C)(C)c1cccc(C(C)(C)C)c1O
inactive: [1] | [2] | [3] | [5] | [6] | [7] | [8] | [11] | [12] | [13] | [14] | [15] | [16] | [17]
active: [9] 12.2 µM

CCCCOCCO
inactive: [1] | [2] | [3] | [5] | [6] | [7] | [8] | [9] | [10] | [19] | [11] | [12] | [13] | [14] | [15] | [16] | [17]

O=C(O)c1ccccc1C(c1ccc(O)cc1)c1ccc(O)cc1
active: [3] 3.65 µM
inactive: [1] | [2] | [5] | [6] | [7] | [8] | [9] | [10] | [19] | [11] | [12] | [13] | [14] | [15] | [16] | [17]

CCCCCCCC(=O)O
inactive: [1] | [2] | [3] | [5] | [6] | [7] | [9] | [10] | [19] | [11] | [12] | [13] | [14] | [15] | [16] | [17]

CCCCCCCCC(=O)O
inactive: [1] | [2] | [3] | [5] | [6] | [7] | [18] | [8] | [9] | [10] | [11] | [12] | [13] | [14] | [15] | [16] | [17]

OC1CCCCC1
inactive: [1] | [2] | [3] | [5] | [6] | [7] | [18] | [8] | [9] | [10] | [11] | [12] | [13] | [14] | [15] | [16] | [17]

CN(C)C=O
inactive: [1] | [2] | [3] | [5] | [6] | [7] | [8] | [9] | [10] | [19] | [11] | [12] | [13] | [14] | [15] | [16] | [17]

CCCCCCCCOC(=O)CCCCCCCCC(=O)OCCCCCCCC
inactive: [1] | [2] | [3] | [5] | [6] | [7] | [8] | [9] | [10] | [11] | [12] | [13] | [14] | [15] | [16] | [17]

NC(=O)N(O)[C@@H]1C=C[C@H](Oc2cccc(Oc3ccc(F)cc3)c2)C1
active: [3] 34.4 µM | [5] 27.3 µM | [6] 58.8 µM | [7] 32.1 µM | [18] 30.8 µM | [8] 72.1 µM | [9] 35.1 µM | [12] 33.7 µM | [14] 74.2 µM | [15] 25.6 µM | [16] 74.2 µM | [17] 51 µM
inactive: [1] | [2] | [10] | [11] | [13]

Reference: PubChem BioAssay (EPA / NIEHS)
